Test results reported in PubChem BioAssay (NCATS).
Records with an inconclusive call do not appear. Values without a mark were called inactive. Activity calls are given as the source filed them. The call rests on the fitted dose curve; in most records, active means well fitted cell-killing curve with a large enough effect; inconclusive means small, poorly fitted or top-dose-only effect, or effect the other way; inactive means no such curve, though single readings can be large or run the other way.
Potency means the concentration at half of the fitted maximal effect.

Experiment: Quantitative High-Throughput drug screen in 47 multiple myeloma cell lines against the NCATS MIPE library collection: INA6_PLB cell viability assay (AID 1918965; further: nearly all actives have a fitted effect of over 55% in size)
Conditions: INA6 myeloma viability, CellTiter-Glo ATP luminescence, 48 h; series mostly up to 45.8 µM; viability (% of control): at the top concentration
Excerpt: PI: Beverly A. Mock Ph.D.
Laboratory of Cancer Biology and Genetics,
Center for Cancer Research, National Cancer Institute,
National Institute of Health, Bethesda, Maryland
Drug resistance and disease progression are common in multiple myeloma (MM) patients, underscoring the need for new therapeutic combinations. […] We hypothesized that effective combinations would reduce MYC expression and enhance p16 activity. […] These preclinical data identify potentially useful drug combinations for evaluation in drug-resistant MM and reveal potential mechanisms of combined drug sensitivity.
Described herein is the primary MIPE qHTS used to cherrypick compounds. Validated compounds were then further tested for potential synergistic activiy.
[1] Peat TJ, Gaikwad SM, Dubois W, Gyabaah-Kessie N, Zhang S, Gorjifard S, Phyo Z, Andres M, Hughitt VK, Simpson RM, Miller MA, Girvin AT, Taylor A, Williams D, D'Antonio N, Zhang Y, Rajagopalan A, Flietner E, Wilson K, Zhang X, Shinn P, Klumpp-Thomas C, McKnight C, Itkin Z, Chen L, Kazandijian D, Zhang J, Michalowski AM, Simmons JK, Keats J, Thomas CJ, Mock BA. Drug combinations identified by high-throughput screening promote cell cycle transition and upregulate Smad pathways in myeloma. Cancer Lett. 2023 Aug 1;568:216284. doi: 10.1016/j.canlet.2023.216284. Epub 2023 Jun 24. PMID: 37356470; PMCID: PMC10408729.
SEQUENCE No. (e.g., 1, 2, 3, etc.); […] (e.g., Cells, Incubation, Reagent, etc.); VALUE and DESCRIPTION.
1; Cells; 5 uL; white, solid bottom 1536-well Greiner assay plate.
2; Compounds; 23 nL; Kalypsis pin tool (Wako USA) equipped with a 1536-well pin head to transfer to the assay plates.
3; Incubation; 48 hours; 37C incubation.
4; Reagent;5uL; CellTiter Glo (Promega).
5; Detector; 425V; Luminescence; Viewlux PerkinElmer.
NOTES (numbers refer to Sequence numbers above)
1. The cell-based screening methods employed in this study were like those previously published. Briefly, the corresponding myeloma cell lines were screened in 1,536-well plates with 500 cells, 5-uL per well for inhibition of cell viability (assessed by measuring ATP levels with CellTiterGlo).
2. NCATS MIPE 4.0 library of approved and investigational drugs were added using the Kalypsis pin tool. Wells treated with DMSO only for 100% viability and media only wells for 0% viability were used as controls.
3. The assay plates were covered and incubated for 48 hours in a 37C, 5% CO2 incubator with controlled humidity.
4. After 48 hours, CellTilter-GloTM luminescent substrate mix (Promega) reagent was added to the assay plate and plates we incubated for 5 min at room temperature.
5. Signal was measured as median relative luminescence units on a ViewLux (PerkinElmer) multiplate reader.
[1] Heske CM, Davis MI, Baumgart JT, Wilson K, Gormally MV, Chen L, Zhang X, Ceribelli M, Duveau DY, Guha R, Ferrer M, Arnaldez FI, Ji J, Tran HL, Zhang Y, Mendoza A, Helman LJ, Thomas CJ. Matrix Screen Identifies Synergistic Combination of PARP Inhibitors and Nicotinamide Phosphoribosyltransferase (NAMPT) Inhibitors in Ewing Sarcoma. Clin Cancer Res. 2017 Dec 1;23(23):7301-7311. doi: 10.1158/1078-0432.CCR-17-1121. Epub 2017 Sep 12. PMID: 28899971; PMCID: PMC6636827.
For `COc1cc2ncnc(-n3nc(-c4ccccn4)nc3N)c2cc1OC`, the Potency was 7.43 µM (active). In the case of `Cc1c(NC(=O)c2ccc(C(C)(C)C)cc2)cccc1-c1cn(C)c(=O)c(Nc2ccc(C(=O)N3CCOCC3)cc2)n1`, the Potency was 23.5 µM (active). With `Cc1ccc(/C=N/NC(=O)c2ccccc2Oc2ccccc2)o1` the Potency was 16.6 µM (active). For `Cc1ccccc1C(C(=O)NC1CCCCC1)N(C(=O)Cn1ccnc1C)c1cccc(F)c1` (stereo not given), the “viability (% of control)” value was 153%. With `NC(CO)(CO)CCc1ccc(Sc2cccc(OCc3ccccc3)c2)cc1Cl` the Potency was 9.35 µM (active). For `Cc1cnc(C(=O)O)c[n+]1[O-]`, the “viability (% of control)” value was 166%. For `O=C(Nc1cc(Cl)cc2c1[nH]c1cnccc12)c1cccnc1`, the Potency was 16.6 µM (active). With `CC(C)(C)c1cc(C(=O)O)c(NC(=O)Nc2ccc3[nH]ncc3c2)s1` the “viability (% of control)” value was 102%. With `COc1ccc(-c2nc(N3CCOCC3)c3sc(CN(C)c4ncc(C(=O)NO)cn4)cc3n2)cn1` the “viability (% of control)” value was 1.67%. For `CC(C)(C)COc1ccc(-n2cc(C(=O)O)cn2)cc1C#N`, the “viability (% of control)” value was 171%. In the case of `COC[C@@H](c1ccc(C(F)(F)F)cc1)N1CCN(C2(C)CCN(C(=O)c3c(C)ncnc3C)CC2)C[C@H]1C`, the Potency was 26.4 µM (active). In the case of `CC(C)(C)NC(=O)Nc1cccc(Nc2ncc(F)c(NC(C)(C)CO)n2)c1`, the Potency was 18.7 µM (active). In the case of `CN1[C@@H]2CCC[C@@H]1CC(NC(=O)c1nn(C)c3ccccc13)C2` (stereo not given in full), the “viability (% of control)” value was 134%. With `Oc1ccc(C2CCN(c3ccnc4ccccc34)CC2)cc1O` the Potency was 7.43 µM (active). For `CN(C)Cc1ccc(-c2nc3cccc4c3n2CCNC4=O)cc1`, the Potency was 16.6 µM (active). For `CCCCCN(C)CCC(O)(P(=O)(O)O)P(=O)(O)O`, the “viability (% of control)” value was 122%. In the case of `CNC(=O)c1ccccc1Sc1ccc2c(C=Cc3ccccn3)n[nH]c2c1`, the Potency was 18.7 µM (active). In the case of `Clc1ccc(C(c2ccc(Cl)cc2)n2cc[n+](CC(OCc3ccc(Cl)cc3Cl)c3ccc(Cl)cc3Cl)c2)cc1` (stereo not given), the Potency was 8.33 µM (active). With `CC(=NNC(=S)N1CCC1)c1ccccn1` the “viability (% of control)” value was 7.01%. For `CC(C)OC(=O)CCCC=CC[C@@H]1[C@H](C=C[C@@H](O)COc2cccc(C(F)(F)F)c2)[C@H](O)C[C@@H]1O`, the Potency was 11.8 µM (active). In the case of `COc1cc2nc(-c3ccc(N4CCN(C)CC4)cc3)nc(NCCN3CCOCC3)c2cc1OC`, the Potency was 0.0372 µM (active). With `CC=C(C)C(=O)O[C@H]1C(C)=C[C@]23C(=O)[C@@H](C=C(CO)[C@@H](O)[C@]12O)[C@H]1[C@@H](C[C@H]3C)C1(C)C` the Potency was 0.0066 µM (active). In the case of `CNC1CCC(N(Cc2cccc(-c3ccncc3)c2)C(=O)c2sc3c(F)ccc(F)c3c2Cl)CC1` (stereo not given), the Potency was 8.33 µM (active). In the case of `O=C(O)CCC1CCC(c2cc(F)ccc2F)(S(=O)(=O)c2ccc(Cl)cc2)CC1` (stereo not given), the Potency was 3.32 µM (active). For `O=C(O)c1ccccc1C(=O)Nc1ccc(-c2ccccc2)cc1`, the “viability (% of control)” value was 152%. For `CCOc1ccc(Nc2nc(-c3c(C)nc4ccccn34)cs2)cc1`, the Potency was 0.0026 µM (active). For `O=c1ccn([C@@H]2O[C@H](CO)[C@H](O)[C@H]2O)c(=O)[nH]1`, the “viability (% of control)” value was 174%. In the case of `NC(=O)c1cccc(-c2cc(Nc3ccc(OC(F)(F)F)cc3)ncn2)c1`, the Potency was 14.8 µM (active). With `CN1CCN(CCOc2cc(OC3CCOCC3)c3c(Nc4c(Cl)ccc5c4OCO5)ncnc3c2)CC1` the Potency was 2.96 µM (active). For `O=c1cc(-c2cccc3c2Sc2ccccc2S3)oc(N2CCOCC2)c1`, the Potency was 18.7 µM (active). For `COc1ccc(-c2cc(=O)c3c(O)cc(O)cc3o2)cc1O`, the Potency was 8.33 µM (active). With `Cn1c(N2CCCCS2(=O)=O)nc(C(=O)NCc2ccc(F)cc2)c(O)c1=O` the “viability (% of control)” value was 111%. With `COc1ccc(-c2coc3cc(O)ccc3c2=O)cc1` the “viability (% of control)” value was 133%. With `CC[C@@H]1C=C(C)C[C@H](C)C[C@H](OC)[C@H]2O[C@@](O)(C(=O)C(=O)N3CCCC[C@@H]3C(=O)O[C@H](C(C)=C[C@@H]3CC[C@H](Cl)[C@H](OC)C3)[C@H](C)[C@@H](O)CC1=O)[C@H](C)C[C@H]2OC` the Potency was 5.26 µM (active). In the case of `CCOC(=O)O[C@]1(C(=O)OCCl)CC[C@@H]2[C@H]3CCC4=CC(=O)C=C[C@]4(C)[C@@H]3[C@@H](O)C[C@@]21C`, the “viability (% of control)” value was 126%. For `CCS(=O)(=O)N1CC(CC#N)(n2cc(-c3ncnc4[nH]ccc34)cn2)C1`, the Potency was 0.418 µM (active). With `COCCOC(=O)C1=C(C)NC2=C(C(=O)CC(c3ccccc3OC)C2)C1c1cccc(O)c1` (stereo not given) the Potency was 1.66 µM (active). In the case of `COc1ccc(C2CC(c3ccccc3)=NN2c2ccc(S(N)(=O)=O)cc2)cc1` (stereo not given), the Potency was 23.5 µM (active). In the case of `COc1ccc(Cc2nccc3cc(OC)c(OC)cc23)cc1OC`, the Potency was 20.9 µM (active). With `CCNc1cc(NC2CCC(O)CC2)nc(Nc2ccc3c(ccn3Cc3ccccc3)c2)n1` (stereo not given) the Potency was 16.6 µM (active).
